Screening data: PubChem, National Center for Advancing Translational Sciences (NCATS)
This is a sample that favours compounds with a hit; in the whole collection about 10% have one here.
PNC assembly inh – inhibitors of perinucleolar compartment assembly; PC3M PTB-GFP, PNC prevalence imaging, 16 h; hits give low values; activity change (PNC), negative = inhibition, % at 10 µM; 140,000 tested, 3.1% active; AID 2417;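 active = readout at or below -70, meaning at least 70% loss of cells showing the perinucleolar compartment, a nuclear body marking cancer cells; inconclusive = readout between -30 and a set limit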
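PC3M cells stably expressing PTB-GFP, 750–1000 cells/well, treated 16 h at 37 °C with compound (23 nl of library stock), in duplicate. After paraformaldehyde fixation and Hoechst stain, imaged at 20x; PNC prevalence scored by image analysis.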
ALOX12 inhib – blocks human 12-lipoxygenase activity; P18054; purified 12-hLO, xylenol orange hydroperoxide absorbance; Potency, µM (titrated, usually from 57.1 µM), usual class: inhibitors; 150,000 tested, 0.12% active; active = well fitted inhibition curve with a large enough effect; inconclusive = small, poorly fitted or top-dose-only effect; also: nearly all actives have a fitted effect of over 55% in size
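Xylenol orange chromogenic assay: hydroperoxide from 12hLO oxidises Fe(II), giving red-shifted Fe(III)-XO absorbance. Conditions: 150 nM enzyme, 40 uM arachidonic acid, 25 mM Hepes pH 7.0, 0.01% Triton X-100, 30 min, room temperature.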
HPGD inh – inhibitors of human 15-hydroxyprostaglandin dehydrogenase (HPGD). Potency, µM, usual class: inhibitors. 150,000 tested, 4.3% active. purified HPGD, NADH fluorescence kinetic, PGE2 substrate
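NADH formation kinetics: reaction with 30 uM PGE2 and 1 mM NAD+ (final), 20 nM enzyme, Tris-HCl pH 8 with Tween 20, after 15 min compound preincubation at room temperature. Fluorescence change, last versus first of five reads.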
LMNA splice mod – modulators of lamin A splicing; Potency, µM (top dose mostly 46.1 µM), hits mostly inhibitors; 200,000 tested, 0.01% active; HeLa LMNA splicing GFP/RFP minigene ratio, 48 h; active = well fitted inhibition curve with a large enough effect in the signal ratio, with a control signal flat, not every such curve was filed as active; inconclusive = small, poorly fitted or top-dose-only effect, or effect the other way, or a change in a side signal; the % refers to the signal ratio
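Read-out is the ratio of GFP to DsRed2 object intensity, acquired by 488 nm laser-scanning cytometry on HeLa lamin A-EGFP minigene reporter cells. Compound incubation 48 hrs at 37 °C in Opti-MEM with 2% FBS; DMSO 0.5% final.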
ALDH1A1 block – ALDH1A1 (human) enzyme inhibition; 220,000 tested, 7.3% active; Purified ALDH1A1, NADH fluorescence, propionaldehyde substrate; Potency, µM (doses to about 75.3 µM), actives largely listed as inhibitors; P00352
Target sequence (P00352 whole entry, looked up): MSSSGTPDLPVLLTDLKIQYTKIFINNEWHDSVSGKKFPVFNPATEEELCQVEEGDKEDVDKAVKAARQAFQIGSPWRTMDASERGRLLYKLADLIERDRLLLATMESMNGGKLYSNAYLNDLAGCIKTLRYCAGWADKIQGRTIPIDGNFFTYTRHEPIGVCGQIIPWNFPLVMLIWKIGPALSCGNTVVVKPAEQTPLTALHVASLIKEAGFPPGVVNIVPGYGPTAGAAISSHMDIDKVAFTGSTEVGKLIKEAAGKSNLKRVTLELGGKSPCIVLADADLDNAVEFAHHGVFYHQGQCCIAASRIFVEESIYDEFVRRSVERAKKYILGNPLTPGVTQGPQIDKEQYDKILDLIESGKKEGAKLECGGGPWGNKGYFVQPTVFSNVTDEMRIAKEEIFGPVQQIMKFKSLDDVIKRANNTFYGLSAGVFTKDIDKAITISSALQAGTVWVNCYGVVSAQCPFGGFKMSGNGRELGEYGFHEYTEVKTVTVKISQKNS
Numbers stand for hits; i = inactive; ? = inconclusive; nt = no result given; [ ] = remark or other dose. Unless noted, calls follow the shape of the dose curve; as a rule, active = well fitted inhibition curve with a large enough effect (not every such curve was filed as active); inconclusive = small, poorly fitted or top-dose-only effect, or another doubt; inactive = no such curve, though single readings can be large or run the other way.

SMILES	PNC assembly inh	ALOX12 inhib	HPGD inh	LMNA splice mod	ALDH1A1 block
O=C(Nc1ccc2c(c1)OCCO2)C1CCN(c2nnnn2-c2ccccc2)CC1	?	i	i	?	3.5µM
CCOC(=O)C1=C(CC)Nc2ccccc2N=C1NC(=O)c1ccc(S(=O)(=O)N2CCCC2)cc1	nt	nt	nt	?	14.1µM
CCOC(=O)c1ccc(N2C(=O)CC(Nc3ccc(CCO)cc3)C2=O)cc1 (stereo unspecified)	i	i	i	i	16µM
Cc1ccccc1-n1nnnc1SCC(C)C	nt	nt	nt	i	1.1µM
Cc1nc2c(cc1C(=O)N/N=C/c1ccc(O)c(O)c1)c(=O)n(C)c(=O)n2C	-89	i	i	i	i
c1ccc(-c2ccc(-c3ccc(C4=NCCN4)cc3)o2)cc1	nt	i[11.4 µM]	?	nt	?
CC(=O)N1CCCc2ccc(NS(=O)(=O)c3cccc(Cl)c3)cc21	nt	nt	nt	i	nt
CCOC(=O)c1c(C)[nH]c(C(=O)OCC(=O)Nc2cc(C)ccc2OC)c1C	i	i	i	i	i
O=C1CSC(=S)N1/N=C\c1ccc(Cl)c([N+](=O)[O-])c1	nt	i[11.4 µM]	i	nt	i[13.5 µM]
COC(CSc1ncnc2c1oc1nc3c(cc12)COC(C)(C)C3)OC	nt	nt	nt	nt	3.2µM
O=C(O)c1cc2ccccc2c(Cc2c(O)c(C(=O)O)cc3ccccc23)c1O	nt	i[11.4 µM]	i	nt	i[13.5 µM]
CCCCCCCCCCCCCC(=O)N[C@H](C)[C@@H](O)c1ccccc1	nt	i	i	nt	i
Cc1cccc(NCCC(=O)c2ccc(Br)cc2)c1	i	i	i	?	0.79µM
NC(=O)SCC(=O)Nc1cccc(Cl)c1	i	i	i	i	0.597µM
COc1ccc(CNC(=O)C(c2ccco2)N(C(=O)Cc2cccs2)c2cccnc2)cc1 (stereo unspecified)	nt	nt	nt	nt	i
CC(=O)N[C@@H](Cc1c[nH]c2ccccc12)C(=O)OCC(=O)NCc1ccc2c(c1)OCO2	nt	nt	nt	i	5µM
CCOc1ccc(-n2c(C)cc(/C=N\NC(=O)CC(=O)NC3CCCCC3)c2C)cc1	i	i	i	i	i
O=C(/C=C/c1cccs1)Nc1scc(-c2ccccc2)c1C(=O)O	nt	nt	nt	i[9.22 µM]	22µM
O=C(Nc1ccc(S(=O)(=O)N2CCc3ccccc32)cc1)c1ccco1	i	i	i	?	25µM
O=C(c1ccc(F)cc1)[C@@H]1[C@@H](C(=O)c2ccccc2)[C@@]2(C(=O)Nc3ccccc32)[C@H]2c3ccccc3C=CN12	i	i	i	?	20µM
CN(C)Cc1ccccc1-c1nc(NCc2ccccc2)c2ccccc2n1	nt	i	i	?	i
Cc1cc(C)cc(-n2c(SC(C)C(=O)NCc3ccc4c(c3)OCO4)nc3ccccc3c2=O)c1 (stereo unspecified)	i	i	i	i	i
O=C(CNCc1ccco1)Nc1ccc(N2CCCCCC2)cc1	nt	nt	nt	i	35µM
CC(C)(C)C(=O)Nc1sc2c(c1C#N)CCC2	nt	nt	nt	i	i
Cc1ccc(/C=C/c2nc3ccccc3c(=O)n2CCc2ccccc2)cc1	-83	i	i	?	i
SMILES	PNC assembly inh	ALOX12 inhib	HPGD inh	LMNA splice mod	ALDH1A1 block
Cc1ccccc1C(=O)NCC(=O)O	nt	nt	nt	?	i
CCc1ccccc1N1CC23C=CC(O2)C(C(=O)OCC(C)C)C3C1=O (stereo unspecified)	i	i	i	i	i
COc1ccc(NC(=O)NCCN2C(=O)C3C4C=CC(C4)C3C2=O)cc1 (stereo unspecified)	-82	i	i	i	?
O=C(NCc1cccc(Cl)c1)c1ccc2c(c1)SC1=NS(=O)(=O)CCN12	nt	nt	nt	i	i
COc1cc(C(=O)OCc2cc3ccccc3[nH]c2=O)cc(OC)c1OC	-100	i	i	i	i
CN(C(=S)Nc1cccnc1)c1ccc(O)cc1	i	i	i	?	14.1µM
Cc1ccc(S(=O)(=O)Nc2ccc(O)c(C(=O)O)c2)c(C)c1	nt	i	i	nt	?
O=C(c1cnccn1)N1CCC2(CC1)CN(c1ccccn1)C2	nt	i	i	nt	?
CC1=CC(C)(C)N(C(=O)CSc2ncn[nH]2)c2ccccc21	?	i	i	i	13µM
CC(C)CCNC(=O)c1ccc2c(c1)NC(=O)C(CS(=O)(=O)Cc1ccc(F)cc1)N2 (stereo unspecified)	nt	nt	nt	i	nt
CCn1c2ccccc2c2cc(/C=N/n3cn[nH]c3=S)ccc21	i	i	15.8µM	i	22.4µM
C/C(=C\C(=O)c1ccc(Cl)s1)N(C)C	nt	nt	nt	i	?
COc1cc(/C=N/NC(=O)CN2CCCCC2)ccc1OCc1ccc(Br)cc1	i	i	i	i	i
Cc1c(Cc2ccccc2)c(=O)oc2cc(OC(=O)c3ccccc3)ccc12	i	i	i	i	?
COc1ccccc1OCc1ccc(C(=O)NN)cc1	i	i	i	i	14µM
CCCNc1sc(S(=O)(=O)CCC)nc1S(=O)(=O)c1ccc(C)cc1	nt	nt	nt	nt	10µM
CCOC(=O)C1CCN(C(c2cc3ccc(C)c(C)c3[nH]c2=O)c2nnnn2C2CCCCC2)CC1 (stereo unspecified)	i	i	i	?	20µM
COCCCN=C1NN=C(c2cc(C)n(Cc3ccco3)c2C)CS1	-108	i	i	?	i
CCOc1ccc(C2CC(=O)c3c([nH]c(C(=O)OC)c3C)C2)cc1OC (stereo unspecified)	i	i	i	i	i
O=Cc1ccc2oc3nc4n(c(=O)c3c(=O)c2c1)CCCS4	i	i	?	i	2.5µM
Cc1ccc(C(=O)Oc2ccc3c(c2)ncn3C)cc1	i	i	7.9µM	i	i
CCOCCCNC(=O)c1ccc2c(=O)n(CCCOCC)c(=S)[nH]c2c1	nt	nt	nt	nt	i
O=C(CNC(=S)N(Cc1ccccc1F)C1CCCCC1)NCCN1CCOCC1	nt	nt	nt	i[9.22 µM]	1.9µM
CCN(CC)S(=O)(=O)c1ccc(S(=O)(=O)N(CC(=O)Nc2ccccc2)Cc2ccco2)cc1	i	i	i	i	8.91µM
CCN1CCN(C(=O)/C=C/c2ccc(C)o2)CC1	i	i	i	i	i
SMILES	PNC assembly inh	ALOX12 inhib	HPGD inh	LMNA splice mod	ALDH1A1 block
CS(=O)(=O)Nc1cccc(-c2nc(NCCN3CCOCC3)c3ccccc3n2)c1	nt	i	i	i	i
CC(=O)Nc1ccc(S(=O)(=O)N2CCOCC2)cc1	i	i	i	i	i
CCCn1c(-c2ccc(F)cc2)nc2c(NCCN3CCCC3)nc(C)nc21	nt	i	?	nt	?
Nc1nnc(N2CCCCC2)s1	i	i	i	?	25µM
CSc1nnc2c(n1)OC=Nc1ccccc1-2	i	i	i	i	i
NC(=O)/C=C/C(=O)Nc1ccc(Cl)cc1	nt	nt	nt	?	2.24µM
Cc1ccc(Cn2c(CN3CCC(C(=O)NCc4cccnc4)CC3)cc3ccccc32)cc1	nt	nt	nt	i	nt
Cc1cccc(CC(=O)Nc2cc(=O)n(C)c(=O)n2C)c1	?	i	i	i	?
COc1ccccc1NC(=O)N1CCCC(c2nc3c(nnn3Cc3ccc(C)cc3)c(=O)[nH]2)C1 (stereo unspecified)	i	i	nt	i	?
